SENP8 block-1 = human SENP8 protease inhibitors, primary screen, biochemical, fluorescence, Nedd8 protein substrate, uHTS; Sentrin-specific protease 8 (Homo sapiens), Q96LD8; recombinant SENP8; inhibition, % at 20 µM; 360,000 tested, 0.64% active; in the data active = inhibition mostly above about 40%, no sharp cut-off; inactive = mostly below about 27%
SENP7 block = SENP7 protease inhibitors, primary screen, biochemical, luminescence, uHTS. 330,000 tested, 1.5% active. inhibition, % at 5 µM. Sentrin-specific protease 7 (Homo sapiens), Q9BQF6. recombinant SENP7, Z-RLRGG-aminoluciferin luminescence, 40 min;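 active = inhibition above about 50% at the single test dose, limit read from the data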
HSP90 inh = HSP90 inhibitors, primary screen, cell lysate, luminescence; Heat shock protein HSP 90 (rabbit reticulocyte lysate; luciferase refolding); Rabbit reticulocyte lysate, luciferase refolding luminescence, 3 h; inhibition, % at 5.6 µM; 290,000 tested, 0.91% active; AID 1789, 2009;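 active = inhibition above the screen-wide mean plus 3 SD, computed separately per campaign, cut at about 16% in these data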;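 note: inhibitors lower the luminescence because luciferase stays unfolded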
SENP6 inh = SENP6 protease inhibitors, primary screen, biochemical, luminescence, uHTS; Sentrin-specific protease 6 (Homo sapiens), Q9GZR1; Recombinant SENP6 catalytic domain, aminoluciferin luminescence; inhibition, % at 10 µM; 330,000 tested, 1.8% active; AID 2599, 2010;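 active = inhibition above about 50% at the single tested dose, limit read from the data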
SENP8 block-2 = SENP8 protease inhibitors, primary screen, biochemical, luminescence | Sentrin-specific protease 8 (Homo sapiens), Q96LD8 | purified SENP8, Z-RLRGG-aminoluciferin cleavage | inhibition, % at 10 µM | 330,000 tested, 1.2% active | AID 2540, 2010; in the data active = inhibition above about 50%
HSP90 confirm = HSP90 inhibitors, confirmation, cell lysate, luminescence | shares compounds with HSP90 inh | 2,300 tested, 64% active | rabbit reticulocyte lysate, luciferase refolding luminescence, 3 h | AID 1846, 2009 | inhibition, % at 5.9 µM; in the data active = inhibition above about 18%
luciferase ctr = firefly luciferase inhibitors, HSP90 counter-screen, confirmation, artefact control for HSP90 inhibitor project, biochemical, luminescence, triplicate; AID 1847, 2009; 2,300 tested, 48% active; inhibition, % at 5.9 µM; shares compounds with HSP90 inh; purified native firefly luciferase;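 active = inhibition above the mean inhibition of all tested sample wells plus 3 SD, cut at about 10% in these data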
Target sequence (P08659 whole entry, looked up): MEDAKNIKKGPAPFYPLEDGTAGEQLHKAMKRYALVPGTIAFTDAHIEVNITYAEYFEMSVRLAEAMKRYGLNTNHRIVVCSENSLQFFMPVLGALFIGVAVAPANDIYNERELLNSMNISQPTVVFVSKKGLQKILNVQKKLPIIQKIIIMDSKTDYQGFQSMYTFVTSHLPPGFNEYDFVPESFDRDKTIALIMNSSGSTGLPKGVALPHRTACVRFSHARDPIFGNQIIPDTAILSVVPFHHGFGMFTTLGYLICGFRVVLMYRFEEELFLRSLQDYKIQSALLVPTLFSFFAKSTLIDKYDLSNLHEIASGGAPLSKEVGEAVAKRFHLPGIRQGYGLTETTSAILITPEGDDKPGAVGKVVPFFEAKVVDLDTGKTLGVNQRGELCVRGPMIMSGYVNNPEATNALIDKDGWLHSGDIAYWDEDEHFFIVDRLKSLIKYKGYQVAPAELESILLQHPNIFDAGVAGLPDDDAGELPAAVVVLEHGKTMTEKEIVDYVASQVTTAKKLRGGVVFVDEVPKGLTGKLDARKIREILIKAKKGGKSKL
SENP8 confirm = SENP8 protease inhibitors, retest, confirmation, biochemical, luminescence, single concentration | shares compounds with SENP7 block | Recombinant SENP8, Z-RLRGG-aminoluciferin luminescence, 60 min | inhibition, % at 12.5 µM | 6,200 tested, 40% active | AID 488912, 2010;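 active = mean inhibition across replicates above about 50%, limit read from the data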
SENP6 confirm = SENP6 protease inhibitors, confirmation, biochemical, luminescence, single concentration | shares compounds with SENP7 block | inhibition, % at 12.5 µM | 6,200 tested, 58% active | AID 488915, 2010 | recombinant SENP6, Z-RLRGG-aminoluciferin luminescence
SENP7 confirm = SENP7 protease inhibitors, retest, confirmation, biochemical, luminescence, single concentration; shares compounds with SENP7 block; recombinant SENP7, Z-RLRGG-aminoluciferin luminescence, 40 min; inhibition, % at 12.5 µM; 6,200 tested, 69% active
Casp3 SENP sel = caspase-3 protease inhibitors, confirmation, selectivity assay for SENP inhibitor project, biochemical, single concentration; shares compounds with SENP7 block; purified caspase-3, Z-DEVD-aminoluciferin luminescence, 60 min; inhibition, % at 12.5 µM; 6,200 tested, 60% active; AID 488918, 2010;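 active = mean inhibition above about 50%, limit read from the data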
SENP luc ctr = counter-screen for SENP inhibitors: luminescence interference; 6,200 tested, 39% active; Pre-incubated SENP8/Z-RLRGG-aminoluciferin, luciferase luminescence interference; inhibition, % at 12.5 µM; AID 488919; shares compounds with SENP7 block;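 active = mean inhibition above about 50% when retested at one dose, limit read from the data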
Of the large screens only hits and unclear results are named; the others gave an inactive call (follow-up assays come after a bar, where shown). Rows were chosen to be rich in hits. Some 2.8% of all compounds tested hit in one or more screens of this group.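 Rule for the calls, unless noted: active = mean inhibition above about 50% in the one-dose retest (limit read from the data); inactive = the rest.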

CCN1CCN(c2cc(C)c3cc(NC(=S)N4CC(C)CC(C)C4)ccc3n2)CC1 (stereo unspecified)	none (no result: SENP7 block, SENP6 inh, SENP8 block-2)
CCCC(=O)Nc1ccc(C(=O)NCC(=O)OCC)cc1	none
CC[C@H](C)[C@H]1CNC(=O)C(=O)N1CC1CCN(CCc2ccccc2)CC1	none (no result: SENP7 block, HSP90 inh, SENP6 inh, SENP8 block-2)
O=C(O)c1cc(N/N=C/c2ccc3c(c2)OCO3)ccc1Cl	HSP90 inh 46.6, SENP6 inh 66.2, SENP8 block-2 69.3 | HSP90 confirm 82.6 | luciferase ctr 53.7 | SENP8 confirm inactive | SENP6 confirm 80.8 | SENP7 confirm 94.7 | Casp3 SENP sel 62.9 | SENP luc ctr 83.2
CN(C)c1ccc(/C=C(\C#N)c2ccccn2)cc1	SENP7 block 99, HSP90 inh 66, SENP6 inh 96, SENP8 block-2 96 | HSP90 confirm 84 | luciferase ctr 78 | SENP8 confirm 98 | SENP6 confirm 99 | SENP7 confirm 102 | Casp3 SENP sel 97 | SENP luc ctr 72
O=C(O)c1ccc(/C=N/Nc2ccc(F)cc2F)cc1	SENP7 block 99, HSP90 inh 46, SENP6 inh 101, SENP8 block-2 96 | HSP90 confirm 78 | luciferase ctr 58 | SENP8 confirm 99 | SENP6 confirm 100 | SENP7 confirm 103 | Casp3 SENP sel 98 | SENP luc ctr 99
O=C(N/N=C/c1ccc2c(c1)OCO2)c1ccccn1	SENP7 block 92, HSP90 inh 28, SENP6 inh 80, SENP8 block-2 70 | HSP90 confirm 57 | luciferase ctr 36 | SENP8 confirm inactive | SENP6 confirm 68 | SENP7 confirm 90 | Casp3 SENP sel 85 | SENP luc ctr inactive
Cc1csc(NC(=O)c2cc3c(s2)CCCC3)n1	SENP7 block 93.5, HSP90 inh 35.1, SENP6 inh 95.5, SENP8 block-2 88.5 | HSP90 confirm 49.8 | luciferase ctr 49.5 | SENP8 confirm 95.2 | SENP6 confirm 96.3 | SENP7 confirm 101.2 | Casp3 SENP sel 88.1 | SENP luc ctr 86.3
O=C1C(=C2SCCCS2)CC/C1=C\c1ccc(F)cc1	SENP7 block 99, HSP90 inh 54, SENP6 inh 95, SENP8 block-2 96 | HSP90 confirm 92 | luciferase ctr 86 | SENP8 confirm inactive | SENP6 confirm 68 | SENP7 confirm 63 | Casp3 SENP sel 84 | SENP luc ctr inactive
Cn1ccc(C(=O)Nc2sc3c(c2C(N)=O)CCCCC3)n1	HSP90 inh 19 | HSP90 confirm 38 | luciferase ctr 19
CN(C)c1ccc(N=Nc2nc3ccccc3n2C)cc1	SENP8 block-1 49.9, SENP7 block 100.5, HSP90 inh 21.5, SENP6 inh 100.2, SENP8 block-2 97.4 | HSP90 confirm 19.4 | luciferase ctr 92.9 | SENP8 confirm 94.6 | SENP6 confirm 100.6 | SENP7 confirm 103.4 | Casp3 SENP sel 89.2 | SENP luc ctr inactive
COC(=O)c1sc(NC(=S)NC(=O)c2cccc(C)c2)nc1C	HSP90 inh 22 | HSP90 confirm inactive | luciferase ctr inactive
CCN(c1ccccc1)c1cc2ccccc2c(=O)[nH]1	SENP7 block 86, HSP90 inh 41, SENP6 inh 88, SENP8 block-2 92 | HSP90 confirm inactive | luciferase ctr inactive | SENP8 confirm inactive | SENP6 confirm 61 | SENP7 confirm inactive | Casp3 SENP sel inactive | SENP luc ctr inactive
COC(CNC(=O)c1cn(C)c2ccc(S(=O)(=O)N(C)C3CCCCC3)cc2c1=O)OC	none
CC(c1ccco1)N(C(=O)COc1ccc(Cl)cc1)c1ccccn1 (stereo unspecified)	HSP90 inh 20.0, SENP6 inh 50.4 | HSP90 confirm inactive | luciferase ctr inactive | SENP8 confirm inactive | SENP6 confirm inactive | SENP7 confirm inactive | Casp3 SENP sel 53.4 | SENP luc ctr 51.1
CC1=NN(c2ccc(Cl)cc2)C(=O)C1	none
C/C(=N\NC(=O)c1c(Br)c(C)nn1C)c1ccc(NC(=O)c2ccoc2C)cc1	none
CCOC(=O)c1c(C)[nH]c(C(=O)N2CCCC(C(=O)c3cccc(OC)c3)C2)c1C (stereo unspecified)	none
CN(C)CCCN(C(=O)c1ccc(S(=O)(=O)N(C)C)cc1)c1nc2ccc(F)cc2s1	none
O=C(N(c1ccccc1)c1ccccc1)N(c1ccccc1)c1ccccc1	none
Cc1ccc(C(=O)Nc2ccc3ncccc3c2)cc1	SENP7 block 89.9, HSP90 inh 50.3, SENP6 inh 82.1, SENP8 block-2 80.3 | HSP90 confirm 70.7 | luciferase ctr 58.0 | SENP8 confirm 83.4 | SENP6 confirm 83.6 | SENP7 confirm 97.1 | Casp3 SENP sel 87.2 | SENP luc ctr 87.7
COc1ccccc1C(=O)Nc1nc2ccc(S(C)(=O)=O)cc2s1	none
Cc1csc(NC(=O)c2cc3c(s2)CCCCC3)n1	SENP7 block 97.7, HSP90 inh 60.6, SENP6 inh 92.1, SENP8 block-2 93.6 | HSP90 confirm 78.9 | luciferase ctr 77.2 | SENP8 confirm 95.6 | SENP6 confirm 96.6 | SENP7 confirm 100.9 | Casp3 SENP sel 91.8 | SENP luc ctr 88.8
CCCCN(C)S(=O)(=O)c1c(C)[nH]c(=O)[nH]c1=O	HSP90 inh 25 | HSP90 confirm inactive | luciferase ctr inactive
Cc1cc(C)c2nc(NC(=O)c3ccco3)sc2c1	SENP7 block 80.2, HSP90 inh 18.3, SENP6 inh 76.5, SENP8 block-2 80.2 | HSP90 confirm 38.8 | luciferase ctr 33.0 | SENP8 confirm inactive | SENP6 confirm 72.9 | SENP7 confirm 91.7 | Casp3 SENP sel 60.7 | SENP luc ctr inactive
O=C(O)c1ccc(N/N=C/c2c(F)cccc2Cl)cc1	SENP7 block 98, HSP90 inh 80, SENP6 inh 97, SENP8 block-2 96 | HSP90 confirm 82 | luciferase ctr 76 | SENP8 confirm 100 | SENP6 confirm 101 | SENP7 confirm 104 | Casp3 SENP sel 96 | SENP luc ctr 99
Cc1ccnc(SCC(=O)N2CCc3ccccc32)n1	none
O=C(CSc1nc2ccccc2n1CCc1ccccc1)NC1CCS(=O)(=O)C1 (stereo unspecified)	none
Oc1cccc(C=NNc2ccccn2)c1	none (no result: SENP7 block, HSP90 inh, SENP6 inh, SENP8 block-2)
CCCCOCCCNC(=O)C[C@@H]1C[C@@]2(C(=O)OCC)CCCC=C2N(Cc2cccc3ccccc23)C1=O	none (no result: SENP7 block, HSP90 inh, SENP6 inh, SENP8 block-2)
COc1ccccc1OCC(=O)Nc1ccccn1	SENP7 block 85.7, HSP90 inh 69.6, SENP6 inh 82.3, SENP8 block-2 77.8 | HSP90 confirm 20.2 | luciferase ctr inactive | SENP8 confirm 77.7 | SENP6 confirm 74.1 | SENP7 confirm 93.7 | Casp3 SENP sel 93.4 | SENP luc ctr 81.1
Cc1cnc(NC(=O)c2cc3c(s2)CCCC3)s1	SENP7 block 84.6, HSP90 inh 43.4, SENP6 inh 88.4, SENP8 block-2 80.8 | HSP90 confirm 66.0 | luciferase ctr 64.3 | SENP8 confirm 88.5 | SENP6 confirm 88.0 | SENP7 confirm 97.3 | Casp3 SENP sel 78.9 | SENP luc ctr 55.7
CCOC(=O)c1nnn(CC(=O)Nc2cc(Cl)ccc2C)c1C(=O)OCC	none
CC(C)(C)c1ccc(/C=N/Nc2ccc(C(=O)O)cc2)cc1	SENP7 block 99, HSP90 inh 58, SENP6 inh 100, SENP8 block-2 96 | HSP90 confirm 86 | luciferase ctr 83 | SENP8 confirm 100 | SENP6 confirm 101 | SENP7 confirm 104 | Casp3 SENP sel 94 | SENP luc ctr 99
CC(C)c1ccc2oc(-c3ccc(N)cc3)nc2c1	SENP7 block 93.1, HSP90 inh 22.6, SENP6 inh 94.1, SENP8 block-2 86.3 | HSP90 confirm 49.6 | luciferase ctr 46.3 | SENP8 confirm 94.5 | SENP6 confirm 94.8 | SENP7 confirm 100.2 | Casp3 SENP sel 68.9 | SENP luc ctr 93.6

Screens: PubChem BioAssay, several laboratories
